Shown are actives, neighbours in structure and some others; about 4.9% of the full set was active somewhere.
UCHL1 block: human UCHL1 deubiquitinase inhibition. P09936. purified UCHL1, Ub-rhodamine cleavage fluorescence. inhibition, % at 20 µM. 47,000 tested, 0.2% active. AID 1645859
USP8 block: blocks human USP8 ubiquitin-rhodamine cleavage; inhibition, % at 20 µM; P40818; AID 1645853; 47,000 tested, 4.2% active; purified USP8, Ub-rhodamine cleavage fluorescence, 30 min
OTUD3 inh: inhibitors of human OTUD3 deubiquitinase; AID 1645858; inhibition, % at 25 µM; 47,000 tested, 0.7% active; purified OTUD3, Ub-rhodamine fluorescence, 2 h
USP7 block: human USP7 deubiquitinase inhibition. Q93009. purified USP7, Ub-rhodamine cleavage fluorescence. inhibition, % at 20 µM. 47,000 tested, 0.3% active. AID 1645854
USP10 inh: blocks human USP10 ubiquitin-rhodamine cleavage; inhibition, % at 20 µM; 47,000 tested, 1.1% active; purified USP10, Ub-rhodamine fluorescence, 60 min
Each line names hits and unclear results; the compound was inactive in the other large screens. No stated cut-off is given here; in the data, active means inhibition above about 30%; inactive means the rest.

CC1CCc2cc(F)ccc2N1S(=O)(=O)c1cc(Br)cnc1N (stereo unspecified)	none
CC(OC(=O)c1c2c(nc3ccccc13)CCCCC2)C(=O)Nc1ccc2ccccc2c1 (stereo unspecified)	USP8 block 35, OTUD3 inh 43
O=C(Nc1ccccc1F)NC1(c2nc(C3CC3)no2)CCCCC1	none
O=C(c1cccc2ncccc12)N1CCN(c2ccnc3cc(Cl)ccc23)CC1	USP8 block 47.9
CCN1CCN(c2ccc(C(=O)O)cc2NS(=O)(=O)c2ccc(C(C)C)cc2)CC1	USP8 block 81
COc1cccc(C(CC(=O)Nc2ccc3c(c2)OCCO3)n2cccc2)c1 (stereo unspecified)	UCHL1 block 32
O=C(NCCN1CCCCC1)c1[nH]nc2c1COc1ccccc1-2	none
COc1ccc2[nH]c(C(=O)NCc3ccc(C)cc3)c(N3CCCC3=O)c2c1	none
O=C(CCC1CCCCC1)N1CCN(c2ncnc3c2nnn3Cc2ccccc2)CC1	none
Cc1ccc(NC(=O)Cn2c(Nc3ccc(F)cc3)nc(C)cc2=O)cc1	none
CCOC(=O)c1cccc(NC(=O)Cc2csc(-c3ccc(OC)c(OC)c3)n2)c1	none
COc1ccc(Cn2cccc2-c2nc(-c3ccncc3)no2)cc1	none
Cc1ccc2c(c1)[nH]c1c(N3CCc4ccccc4C3)ncnc12	USP8 block 35
O=C(CCSc1nnnn1-c1ccccc1)Nc1cc(C(F)(F)F)ccc1Cl	USP7 block 35
Cc1ccc(-c2cc3nc(Nc4ccc(C(N)=O)cc4)ccn3n2)cc1	USP8 block 71.4
COc1ccc(NC(=O)CSC2=NC3(CCCCC3)Nc3ccccc32)c(OC)c1	none
COc1ccc(OC)c(C2=NO[C@]3(C(=O)Nc4ccccc43)[C@H]2C(=O)c2ccc(OC)c(OC)c2)c1	UCHL1 block 84.6
O=c1[nH]c(C2CCN(S(=O)(=O)c3ccc(S(=O)(=O)N4CCOCC4)cc3)CC2)nc2c1nnn2Cc1cccc(F)c1	none
CCOC(=O)[C@@H]1CN(C(=O)OCC(C)C)[C@H]2c3cccc(C)c3O[C@@H]12	none
O=C(/C=C/c1ccco1)c1cccc([N+](=O)[O-])c1	USP8 block 50.1, OTUD3 inh 47.2, USP10 inh 32.3 (no result: USP7 block)
CC1(C(=O)NC2CCCC2)Cn2c(ccc2-c2ccco2)C(=O)N1Cc1ccccc1 (stereo unspecified)	USP8 block 57
O=C(NCC1CC1)C1CCCN(c2ccc(-c3ccccc3)nn2)C1 (stereo unspecified)	OTUD3 inh 30
Cc1ccc(F)cc1NC(=O)Cc1nnc(-c2ccc3ncccc3c2)o1	USP8 block 56
CC(OC(=O)CCc1nc2ccccc2[nH]c1=O)C(=O)Nc1cccc(Cl)c1Cl (stereo unspecified)	none
COc1ccc(CNC(=O)c2ccc(N3C(=O)N4CCc5c([nH]c6ccccc56)[C@@]4(C)C3=O)cc2)cc1	none
Cc1ccc(Cn2c(SCC(C)O)nc3c2c(=O)[nH]c(=O)n3C)cc1 (stereo unspecified)	none
CCn1cc2c(n1)c(=O)n(Cc1ccccc1)c(=O)n2CC(=O)Nc1ccc(C(C)C)cc1	USP8 block 71
COc1cccc(-c2cc(CC(=O)Nc3ccc(C(N)=O)cc3)no2)c1	USP8 block 40
Cc1c(CC(=O)N2CCN(c3ccccc3)CC2)c(=O)oc2c(C)c(O)ccc12	USP8 block 31
Cc1sc2nc(SCC(=O)Nc3cccc(F)c3)n(Cc3ccco3)c(=O)c2c1C	none
COc1cccc(CNC(=O)c2ccc3c(=O)nc4c(-c5cccc(C)c5)n[nH]n4c3c2)c1	USP8 block 43
Cc1ccc(CNC(=O)CCCn2c(=O)c3ccccc3n(Cc3cccc(F)c3)c2=O)cc1	none
COc1ccc(/C=C/C(=O)Nc2ccc3nc(N4CCN(c5ncccn5)CC4)cc(C)c3c2)cc1	USP8 block 88
Cc1ccc(S(=O)(=O)N2CCC(C(=O)Nc3nnc(C)o3)CC2)c(C)c1	none
CCOc1ccc(-c2nnc(-c3cnc4onc(C5CCCC5)c4c3)o2)cc1	USP10 inh 32
CC(NC(=O)c1ccccc1)c1nc2ccccc2n1CC(=O)Nc1ccc(F)cc1 (stereo unspecified)	USP8 block 66.1
CC(=O)c1cccc(NC(=O)COc2ccc(C(C)C)c(C)c2)c1	none
Cc1cccc(N2C(=O)N(c3ccccc3)C3CS(=O)(=O)CC32)c1 (stereo unspecified)	none
Cc1cccc(C(=O)NC(NC(=O)c2cccc(C)c2)c2ccccc2F)c1	USP8 block 57
Cc1ccc(NC(=O)Cn2c(-c3cnccn3)nc(C)c(C)c2=O)cc1	none

Screening results (PubChem)
